AMA1-RON2 inh: inhibitors of Plasmodium falciparum AMA1-RON2 interaction; Potency, µM (top dose mostly 58.2 µM), for inactives: at the highest dose activity change, negative = inhibition, most hits filed as inhibitors; AlphaScreen AMA1-biotinylated RON2 peptide binding; AID 720542; 0.2% of 360,000 active;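 also: 0% = vehicle wells and -100% = peptide control; nearly all actives have a fitted effect of over 45% in size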
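AMA1 (3D7) with his tag at 25 nM final met compounds first, then biotinylated RON2 peptide at 25 nM; detection used donor plus acceptor beads, 10 µg/mL apiece, read by AlphaScreen after 30 min at room temperature.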
FMDV inh: antivirals against foot and mouth disease virus; FMDV antiviral cell-based qHTS; Potency, µM (doses to about 57.9 µM), without a hit: at the top dose activity change, negative = inhibition, most hits filed as inhibitors; 1.2% of 410,000 active; calls by dose curve; tested in HEK293T cells; also: read-out not given here; nearly all actives have a fitted effect of over 45% in size
AmpC detergent: AmpC beta-lactamase inhibition with detergent present; P00811; AmpC hydrolysis of nitrocefin, absorbance 480 nm, 0.01% Triton; Potency, µM (series often up to 114 µM), inactives show at the highest dose activity change, negative = inhibition, actives largely listed as inhibitors; 0.041% of 370,000 active;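 also: 0% = no-compound wells and -100% = no-enzyme wells; nearly all actives have a fitted effect of over 25% in size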
Target sequence (P00811 whole entry, looked up): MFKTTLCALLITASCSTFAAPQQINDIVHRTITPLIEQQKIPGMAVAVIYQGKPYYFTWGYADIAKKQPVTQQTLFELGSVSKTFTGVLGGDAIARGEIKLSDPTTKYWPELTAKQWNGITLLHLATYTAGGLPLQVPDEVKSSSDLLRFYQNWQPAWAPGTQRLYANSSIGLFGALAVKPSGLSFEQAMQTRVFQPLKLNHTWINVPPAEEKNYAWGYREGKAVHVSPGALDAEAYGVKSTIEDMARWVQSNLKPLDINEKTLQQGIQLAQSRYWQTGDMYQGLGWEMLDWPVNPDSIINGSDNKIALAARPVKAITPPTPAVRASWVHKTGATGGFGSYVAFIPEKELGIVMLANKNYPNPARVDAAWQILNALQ
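AmpC (5.3 nM in the dispensed reagent) in 20 mM phosphate pH 7.0 with 0.01% (detergent screen) or 0.0001% Triton X-100 was preincubated with compounds for 15 min at room temperature. Nitrocefin was then added from an 800 uM solution, and hydrolysis was followed at 480 nm.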
AmpC no deterg: inhibitors of E. coli AmpC beta-lactamase without detergent; P00811; AmpC nitrocefin hydrolysis, absorbance 480 nm, 0.0001% Triton; Potency, µM (series often up to 57.1 µM), for the others: top-dose activity change, negative = inhibition, most hits filed as inhibitors; 0.52% of 330,000 active;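 also: plate controls were no compound for no effect and no enzyme for full effect; nearly all actives have a fitted effect of over 20% in size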
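20 mM phosphate pH 7.0 + 0.01% (detergent screen) or 0.0001% Triton X-100; 5.3 nM AmpC reagent; cpd preinc 15 min RT; nitrocefin (800 uM stock) to start; A480 q20 s × 4 min; Activity was normalised to no-enzyme and no-compound control wells.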
Sm TGR inh: inhibitors of Schistosoma mansoni thioredoxin glutathione reductase | purified TGR, DTNB reduction, TNB absorbance 405 nm | Q962Y6 | Potency, µM (highest dose often 114 µM), for the others: at the highest dose activity change, negative = inhibition, actives largely listed as inhibitors | 3% of 360,000 active | AID 485364; also: nearly all actives have a fitted effect of over 60% in size
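TGR 20 nM + NADPH 100 uM (dispensed conc.), cpd preinc 15 min RT; start with NADPH (500 uM addition) then DTNB (15 mM addition). Kinetic TNB absorbance, 405 nm filter. Four-parameter Hill fit across titration.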
* = called active by the depositor; ? = inconclusive; . = no result given; [ ] = dose if it differs, or a comment. Rows were chosen to be rich in hits. Some 4.1% of all compounds tested hit in one or more screens of this group. Unless noted, calls follow the shape of the dose curve; as a rule, active = well fitted curve in the direction sought with a large enough effect; inconclusive = small, poorly fitted or top-dose-only effect, or another doubt; inactive = no such curve, though single readings can be large; an effect the other way counts as inactive or inconclusive. Unless noted, % is scaled to controls: 0 for no effect and ±100 for the full control effect; potency is read from the fitted curve at half-maximal effect.

SMILES	AMA1-RON2 inh	FMDV inh	AmpC detergent	AmpC no deterg	Sm TGR inh
CCn1c(CCNC(=O)c2ccc(Cl)c(Cl)c2)nnc1SCCOc1ccc(OC)cc1	2%	40µM*	-3%	94%	9%
COCC(=O)N1CCC[C@@]2(CCN(c3ccccn3)C2)C1	.	12%	.	.	.
Cc1nc(SCC(=O)NCc2ccco2)c2c3c(sc2n1)CCCC3	-6%	-4%	-7%	34%	-9%[11.4 µM]
COc1ccc(C(=O)Nc2cccc(-c3ccc4nncn4n3)c2)cc1OC	-2%	-7%	3%	-39%	3%
Cc1ccc(C)c(S(=O)(=O)N2CCN(C(=O)Cc3ccsc3)CC2)c1	-5%	4.5µM*	2%	29%	0%
Cc1ccc(-c2csc(/C(C#N)=C(\O)CCl)n2)cc1	17%	-11%	3%	-25%	18µM*
COc1cc(C(=O)NCC(=O)OCc2ccccc2Cl)cc(OC)c1OC	-2%	-18%	3%	-2%[2.29 µM]	0%
O=C(OC(C(=O)NCc1cccs1)c1ccc(F)cc1)c1ccco1 (centres undefined)	1%	13%	-13%	-21%	3%
COc1ccccc1CNC(=O)c1ccc2c(=O)n(CC3CCCO3)c(=S)[nH]c2c1 (centres undefined)	36%	-29%	?	-53%	-8%
CC(C)CNC(=O)C1CCN(c2ccc(S(=O)(=O)N3CCOCC3)cc2[N+](=O)[O-])CC1	0%	-25%	7%	48%	10%
COc1ccccc1NC(=O)c1cccc(S(=O)(=O)N2CCCCCC2)c1	.	-22%	-15%	.	7%
O=C1C=CC2(C=C1)O[C@H](Cc1ccccc1)[C@@H](Cc1ccccc1)O2	-5%	4µM*	.	.	.
CC(=O)OCC1(C)CN(c2ccccc2)NC1=O (centres undefined)	-10%	7%	0%	40%	7.9µM*
CCOC(=O)COn1c(=O)c(-c2cccs2)[n+]([O-])c2ccccc21	2%	18%	1%	-26%	20µM*
COc1ccc(NC(=O)CN2C(=O)/C(=C3\SC(=S)N(C4CCS(=O)(=O)C4)C3=O)c3ccccc32)cc1 (centres undefined)	27%	?	-5%	-27%	?
COC(=O)[C@@H]1C[C@H](NC(=O)c2ccccn2)CN1Cc1cccc2ccccc12	.	4%	.	.	.
CCOc1ccc(NC(=O)C2CCN(c3nnc(-n4c(C)ccc4C)s3)CC2)cc1	.	?	-2%	.	-22%
Oc1ccc(N=Nc2ccccc2)o1	-1%	?	-5%	-14%	3.2µM*
CC(=O)OCC1=C(C(=O)O)N2C(=O)C(NC(=O)Cn3nc(C(F)F)c(Cl)c3C)C2SC1 (centres undefined)	23%	-1%	0%	-15%	22µM*
Cc1ccc(-c2nc(CS(=O)CC(=O)NC3CCC(C)CC3)c(C)o2)cc1 (centres undefined)	-4%	9%	-11%	91%	14µM*
O=C1c2ccccc2NC(c2cccc([N+](=O)[O-])c2)N1O (centres undefined)	58%	-22%	-9%	-27%	-7%
CCCCn1c(N)c(N(CCOC)C(=O)c2cc(-c3ccccc3)nc3ccccc23)c(=O)[nH]c1=O	4%	0%	-14%	50%	4%
CCCCC(=O)Nc1nnc(S(=O)(=O)N(CC)c2cc(C)cc(C)c2)s1	.	-2%	20%	.	7%
CCCCNC(=O)c1[nH]c2ccccc2c1Sc1ccc(C)cc1	.	16%	-11%	.	2%
CCc1ccccc1NC(=O)CSc1ncccc1C(=O)O	.	6%	3%	.	0%
SMILES	AMA1-RON2 inh	FMDV inh	AmpC detergent	AmpC no deterg	Sm TGR inh
Cc1cc(NC(=O)CSCC(=O)Nc2cc(C(F)(F)F)ccc2N2CCCC2)no1	0%	28µM*	-18%	-17%	1%
CCC(Oc1ccccc1)C(=O)Nc1ccc(OCc2cc(=O)n3ccc(C)cc3n2)cc1 (centres undefined)	.	-11%	18%	.	-2%
Brc1cc2c(cc1CN1CCN(c3ccccc3)CC1)OCCO2	7.9µM*	-28%	5%	-4%	-8%
CCOC(=O)N1CCN(C(=O)COc2cccc3c2CCN(Cc2ccc(F)cc2)C3=O)CC1	15%	14µM*	-6%	131%	-9%
CCN(CCCNC(=O)c1cc2c(Cl)nc3ccccc3c2s1)Cc1ccccc1	.	?	?	.	89µM*
Cc1ccc(N(CC(=O)NCC2CCCO2)C(=O)CCC(=O)Nc2ccccn2)cc1C (centres undefined)	9%	17%	0%	41%	79µM*
CCOC(=O)C1=C(C)OC(N)=C(C#N)C1c1ccc(OC)c(CSc2ccccn2)c1 (centres undefined)	-2%	-17%	-12%	-12%	25µM*
CN(Cc1cccc2cnccc12)C(=O)CCc1nnc(CCc2ccccc2)o1	6%	28%	4%	47%	5%
CCOC(=O)c1ccc(N2C(=O)CC(NC3CCN(C(=O)c4ccc(F)cc4)CC3)C2=O)cc1 (centres undefined)	-5%	1%	0%	37%	50µM*
COc1ccc(OC)c(NC(=O)c2c(NC(=O)CNCc3ccco3)sc3c2CCC3)c1	-5%	-24%	-2%	-40%	2%
COCCNC(=O)c1cn(C2CCN(C3CCCC3)CC2)nn1	.	-2%	.	.	.
CN(CCO)C(=O)c1cn(C2CCN(Cc3cccc(C(F)(F)F)c3)CC2)nn1	.	-10%	.	.	.
CC1=C(C(=O)OC(C)C)C(c2cccc([N+](=O)[O-])c2)n2c(cc(=O)[nH]c2=S)N1 (centres undefined)	34%	-24%	-16%	35µM*	1%
CC(C)(C)c1cc(CCC(=O)NNC(=S)NC(=O)c2ccccc2)cc(C(C)(C)C)c1O	88%	-25%	-11%	1.6µM*	-11%
Cc1ccc(SC(CC(=O)c2ccc(F)cc2)C(=O)O)cc1 (centres undefined)	3%	?	2%	-25%	0.5µM*
O=C1c2cccc(OCC(=O)N3CCCc4ccccc43)c2CCN1Cc1ccc(F)cc1	4%[2.32 µM]	20µM*	-8%	4%	-2%
O=S(=O)(c1ccc(Cl)cc1)c1cc(O)ccc1O	2%	41%	-1%	-39%	11µM*
C=C1C(=O)O[C@@H]2C[C@@H](C)[C@H]3C=CC(=O)[C@]3(O)C[C@@H]12	-10%	?	3%	19%	35µM*
Nc1ncnc2oc(-c3ccco3)c(-c3ccco3)c12	?	.	-1%	-31%	10µM*
Cc1c(C(=O)Nc2cccc(C(F)(F)F)c2)oc2ccc(S(=O)(=O)N(C)C3CCCCC3)cc12	.	?	4%	.	11%
O=C1C2C3C=CC(CNS(=O)(=O)c4ccccc4)(O3)C2C(=O)N1c1ccc(Cl)cc1 (centres undefined)	-12%	-6%	-7%	-23%	4µM*
CCCCn1c(C)c(C(=O)OCC)c2c(CN3CCCC3)c(O)ccc21	5%	-28%	-13%	69%	4%
CCCn1cc(S(=O)(=O)c2ccccc2)c(=O)c2cc(F)c(N3CCCCCC3)cc21	.	0%	0%	.	3%
Cc1cccc2[nH]c3c(N4CCC5(CC4)OCCO5)ncnc3c12	12%	40µM*	2%	-1%	3%
O=C(C1=C[C@H](c2csc3ccccc23)C[C@H](OCCCCO)O1)N1CCN(Cc2ccccc2)CC1	-20%	?	1%	243%	18µM*
